A selection: hits, their analogues and other compounds. The true share with any hit is near 3.5%.
Tau fluor cs: Counterscreen qHTS for Inhibitors of Tau Fibril Formation, Fluorescence Polarization. tau K18 P301L Alexa594 fluorescence, heparin fibrillization. hit rate 0.93% among 280,000. Potency, µM (top dose mostly 57.7 µM), without a hit: top-dose activity change, negative = decrease; also: nearly all actives have a fitted effect of over 55% in size
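Human K18 P301L tau (15 uM unlabeled plus 0.24 uM Alexa 594-labeled, final) in 100 mM sodium acetate pH 7 was mixed with compound and 20 uM heparin and incubated 6 hr at 37 C.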
TRb SRC2 PPI: qHTS for Inhibitors of the Interaction of Thyroid Hormone Receptor and Steroid Receptor Coregulator 2; Potency, µM (series often up to 106 µM), for inactives: at the top dose activity change, negative = inhibition, usual class: inhibitors; hit rate 0.065% among 280,000; Thyroid hormone receptor beta (Homo sapiens), P10828; TRbeta-SRC2 peptide binding, fluorescence polarization; receptor liganded with 1 µM T3;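 also: plate controls were bound peptide for no effect and peptide without receptor for full effect; nearly all actives have a fitted effect of over 50% in size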
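Binding of a 20-amino-acid Texas Red SRC2 peptide (20 nM) to TRb ligand-binding domain (0.6 uM) with agonist T3 at 1 uM was followed by fluorescence polarization after a 5 hr room-temperature incubation.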
Tau fibril FP: qHTS for Inhibitors of Tau Fibril Formation, Fluorescence Polarization; Microtubule-associated protein tau (Homo sapiens), P10636; K18 P301L tau heparin fibrillization, Alexa594 FP, 6 h; Potency, µM (titrated, usually from 57.7 µM), for inactives: top-dose activity, negative = inhibition, actives largely listed as inhibitors; hit rate 0.39% among 280,000; AID 1468, 2008; also: nearly all actives have a fitted effect of over 55% in size
Target sequence (P10636 561-689 P618L limits assumed): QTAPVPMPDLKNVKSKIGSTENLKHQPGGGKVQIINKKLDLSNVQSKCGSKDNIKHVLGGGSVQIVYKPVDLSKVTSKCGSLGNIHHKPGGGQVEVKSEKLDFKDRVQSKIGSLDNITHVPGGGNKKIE
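Human K18 P301L fragment (15 uM unlabeled plus 0.24 uM Alexa 594-labeled) in 100 mM sodium acetate pH 7 with compound, aggregation induced by 20 uM heparin for 6 hr at 37 C. ThT (30 uM) added for 1 hr, then Alexa 594 FP read.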
TR SRC2 fluor cs: Total Fluorescence Counterscreen for Inhibitors of the Interaction of Thyroid Hormone Receptor and Steroid Receptor Coregulator 2. TRb/SRC2 Texas Red total fluorescence interference. Potency, µM (top dose mostly 106 µM), for the others: at the top dose fluorescence change, negative = quenching. hit rate 0.29% among 280,000. AID 1479, 2009; active = well fitted curve in either direction with a large enough effect; inconclusive = small, poorly fitted or top-dose-only effect
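Flags fluorescent or light-absorbing compounds by total fluorescence, S + 2P, at 555 nm excitation and 632 nm emission. Mixture: 20 nM Texas Red SRC2 peptide, 0.6 uM human TRb LBD, 1 uM T3, 5% DMSO; compound exposure 5 h at ambient temperature.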
Tau ThT inhib: qHTS for Inhibitors of Tau Fibril Formation, Thioflavin T Binding | Microtubule-associated protein tau (Homo sapiens), P10636 | recombinant tau K18 P301L (four-repeat tau fragment), heparin-induced fibrillization, ThT fluorescence | Potency, µM (series often up to 57.4 µM), without a hit: top-dose activity, negative = inhibition, hits mostly inhibitors | hit rate 2.1% among 270,000 | AID 1460, 2008; also: nearly all actives have a fitted effect of over 55% in size
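Heparin-induced (20 uM) aggregation of recombinant human K18 P301L tau, 15 uM unlabeled with 0.24 uM labeled, pH 7 acetate buffer, 6 hr at 37 C with compound. Fibrils quantified by 30 uM ThT fluorescence after 1 hr ambient incubation.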
JMJD2E inh: qHTS Assay for Inhibitors of Human Jumonji Domain Containing 2E (JMJD2E); Lysine-specific demethylase 4E (Homo sapiens), B2RXH2; JMJD2E catalytic domain, FDH-coupled NADH fluorescence (FDH is formaldehyde dehydrogenase); Potency, µM (highest dose often 57.1 µM), without a hit: at the top dose activity change, negative = inhibition, hits mostly inhibitors; hit rate 1.6% among 230,000; active = well fitted inhibition curve with a large enough effect, not every such curve was filed as active; inconclusive = small, poorly fitted or top-dose-only effect, or another doubt; inactive = no such curve, though single readings can be large or run the other way;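 also: 0% = wells with enzyme and -100% = buffer wells without enzyme; nearly all actives have a fitted effect of over 50% in size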
Target sequence (B2RXH2 1-337 limits assumed): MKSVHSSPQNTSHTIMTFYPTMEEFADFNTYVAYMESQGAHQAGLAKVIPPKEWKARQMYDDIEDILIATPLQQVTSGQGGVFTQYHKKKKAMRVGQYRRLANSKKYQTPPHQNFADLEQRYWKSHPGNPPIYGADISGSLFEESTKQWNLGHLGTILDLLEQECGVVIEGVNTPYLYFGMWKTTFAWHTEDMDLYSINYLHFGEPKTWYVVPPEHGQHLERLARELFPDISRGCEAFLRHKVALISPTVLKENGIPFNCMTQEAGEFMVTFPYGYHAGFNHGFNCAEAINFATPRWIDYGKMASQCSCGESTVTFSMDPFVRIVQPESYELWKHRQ
* marks the source's active call; other numbers are inactive results; ? = inconclusive; nt = no result shown; [ ] = another dose, or the depositor's remark. Unless noted, calls follow the shape of the dose curve; as a rule, active = well fitted curve in the direction sought with a large enough effect; inconclusive = small, poorly fitted or top-dose-only effect, or another doubt; inactive = no such curve, though single readings can be large; an effect the other way counts as inactive or inconclusive. Unless noted, % is scaled to controls: 0 for no effect and ±100 for the full control effect; potency is read from the fitted curve at half-maximal effect.

SMILES	Tau fluor cs	TRb SRC2 PPI	Tau fibril FP	TR SRC2 fluor cs	Tau ThT inhib	JMJD2E inh
CC1=C(C(=O)O)N2C(=O)C(NC(=O)C(N)c3ccc(O)cc3)C2SC1 (configuration not stated)	?	-7.2%	?	0.4%	28.2µM*	-13.9%
COC(=O)CC#N	nt	5.9%	nt	-2.3%	nt	nt
Cc1ccc(N2CC(C(=O)Nc3nnc(C(C)C)s3)CC2=O)cc1 (configuration not stated)	-16.2%	0.0%	-6.1%	-1.5%	-16.7%	3.2%
Nc1nnc(SCc2ccc([N+](=O)[O-])cc2)s1	7.9%	9.8%	1.8%	-3.2%	-0.7%	7.3%
Cc1ccc(CN2C(=O)c3ccccc3NC2c2ccccn2)cc1 (configuration not stated)	-4.3%	5.8%	-6.3%	-0.5%	-2.7%	?
COc1ccc(NC(=O)c2cccs2)cc1	-2.3%	2.5%	0.2%	-2.1%	-12.9%	-7.3%
CCN(CCNC(=O)Nc1ccc(Cl)cc1)c1ccccc1	15.8µM*[quencher]	-5.8%	13.9%	-5.9%	?	4.1%
Cc1ccc(CNCc2ccccc2)s1	-19.0%	-12.6%	-13.4%	17.8µM*[quencher]	-9.8%	nt
CC1CN(C(=O)N2CCC(C(=O)NC3CCCCCC3)CC2)c2ccccc2O1 (configuration not stated)	1.7%	4.4%	?	?	8.7%	nt
Cn1c(=O)n(C)c2cc(N3CCOCC3)c(NC(=O)c3ccccc3Br)cc21	-15.8%	-1.9%	-4.7%	-1.1%	-17.1%	nt
CC1/C(=N/O)CC(c2ccco2)NC1c1ccco1 (configuration not stated)	1.2%	2.1%	-2.3%	0.2%	4.1%	8.4%
CN(C)c1ccc(/C=N/NC(=O)c2ccc(NC(=O)c3ccccc3)cc2)cc1	?	1.5%	3.4%	0.4%	1.58µM*	?
CCCCOc1ccc(NC(=S)Nc2cc(C)nc(SCCCC)n2)cc1	-14.4%	13.1%	0.1%	-0.5%	-7.7%	5.2%
C=C(C)COc1ccc(-c2nc(N)ncc2-c2ccc(OC)cc2)c(O)c1	?	2.8%	-9.9%	-2.3%	?	?
CC(C)NS(=O)(=O)c1ccc(OCC(=O)N(C)Cc2ccccc2)cc1	-9.7%	-7.0%	-8.3%	-1.8%	-8.1%	-0.1%
COc1cc(C2NC(=O)c3c(sc4c3CCN(C)C4)N2)cc(OC)c1OC (configuration not stated)	2.3%	-6.3%	-2.5%	9.5%	?	nt
Cc1ccc(CNC(=O)c2ccc(Cn3c(=O)c4ccccc4n(CC(=O)Nc4c(C)cc(C)cc4C)c3=O)cc2)cc1	-10.9%	4.8%	-11.3%	0.8%	-8.1%	nt
Cc1[nH]c2ccccc2c1N=Nc1cccc(C(=O)O)c1	-23.2%	0.0%	12.3%	-0.9%	7.94µM*	9.6%
O=C1c2cccc3cccc(c23)C(=O)N1c1ccncc1	-3.0%	1.4%	-3.5%	-2.3%	-1.0%	?
COc1ccc(/C=C2\CC/C(=C\c3ccc(OC)c(OC)c3)C2=O)cc1OC	-11.1%	6.9%	11.2%	-4.7%	?	-12.1%
O=C(Nc1ccc(Cl)cc1C(F)(F)F)c1cc(S(=O)(=O)N2CCOCC2)ccc1F	-10.3%	-4.4%	-5.8%	0.5%	4.8%	nt
CNc1cc([N+](=O)[O-])ccc1N/C=C/C(=O)c1ccc2c(c1)OCO2	-26.8%	-1.5%	8.2%	-7.0%	3.55µM*	3.2%
COc1ccc(/C=N/NC(=S)Nc2ccccc2[N+](=O)[O-])cc1O	15.8µM*[quencher]	-4.8%[53 µM]	-4.8%	-1.1%[53 µM]	4.47µM*	?
O=C(N/N=C/c1sc2ccccc2c1O)c1ccccc1	?	4.8%	-7.1%	-2.5%	?	22.4µM*
CC1OC(OCC2OC(Oc3c(-c4ccc(O)cc4)oc4cc(O)cc(O)c4c3=O)C(O)C(O)C2O)C(O)C(O)C1O (configuration not stated)	-3.4%	1.2%	6.6%	-2.6%	-4.4%	-0.2%
SMILES	Tau fluor cs	TRb SRC2 PPI	Tau fibril FP	TR SRC2 fluor cs	Tau ThT inhib	JMJD2E inh
O=C1c2cccc3cc([N+](=O)[O-])cc(c23)C(=O)N1/N=C/c1ccc(O)cc1O	12.6µM*[quencher]	1.7%	-10.1%	?	?	-18.4%
Cc1ccc(/C=C2/SC(=S)N(CCCC(=O)Nc3ccc(O)cc3)C2=O)cc1	?	-1.0%	4.4%	-4.9%	?	-11.5%
O=C1C(C2=NC(C(=O)O)C3C(=O)N(c4ccccc4)C(=O)C23)=C(O)c2ccccc21 (configuration not stated)	-5.6%	-6.5%	-4.7%	1.5%	-5.8%	-1.0%
COC(=O)c1cc2c(-c3ccccc3)cc3ccccn3c-2c1C(=O)OC	?	-8.6%	10.2%	-4.3%	15.8µM*	-0.8%
COc1cc(OC)c2c(c1)OC(c1ccc(OC)c(OC)c1)C(O)C2=O (configuration not stated)	-15.3%	2.5%	-3.4%	-1.8%	-18.4%	-7.7%
COC(=O)c1ccc(-c2nc3cc(Cl)c(N)cc3s2)cc1	-26.9%	4.6%	-3.7%	-4.6%	?	2.51µM*
CC(=O)n1cc(N(C(=O)CCl)c2ccccc2)c2ccccc21	-4.9%	0.5%	2.0%	-2.0%	?	?
N#CC(C#N)=c1ccc2c(c1)NC1(CCCCC1)N=2	?	?	25.1µM*	44.7µM*[fluorescent]	14.1µM*	-8.0%
COc1ccc2nc(C)cc(SCC(=O)N/N=C/c3ccc(O)c(O)c3)c2c1	?	-9.2%	-5.6%	-8.5%	?	5.01µM*
Cc1cc(/C=N/Nc2ccc([N+](=O)[O-])cn2)c(C)n1-c1ccc(C(=O)O)cc1	?	0.7%	?	-24.1%	4.47µM*	-19.2%
CCN1CCN(c2cc(C)c3cc(NC(=O)c4cccc(Cl)c4)ccc3n2)CC1	14.1µM*[quencher]	1.6%	6.9%	-0.8%	?	nt
O=[N+]([O-])c1ccc2c(c1Nc1ccccc1)=NC1(CCCCC1)N=2	-21.5%	-27.7%[53 µM]	-4.9%	-1.3%[53 µM]	?	?
Nc1nc(-c2ccco2)c(-c2ccco2)s1	?	6.7%	-9.8%	-6.8%	?	-17.2%
CCOC(=O)N/N=C/c1c(F)cccc1F	3.7%	2.9%	2.0%	1.2%	0.2%	5.7%
COc1ccc2nc3cccc(OC)c3nc2c1	-25.7%	?	?	-11.9%	15.8µM*	-23.9%
O=C1c2cccc3cccc(c23)C(=O)N1CC1CCN(CC(O)COc2ccc3ccccc3c2)CC1 (configuration not stated)	15.8µM*[quencher]	0.1%	-5.0%	-5.6%	12.6µM*	?
COc1ccc(C2CC(=O)N3CN(c4ccc(C)c(Cl)c4)CSC3=C2C#N)cc1 (configuration not stated)	-16.7%	9.6%	?	-1.3%	31.6µM*	?

Screening results as filed in PubChem BioAssay.
